Source: PubChem
The full list was thinned out, with hits kept by preference.
CHX counter: counter-screen hit for Shiga toxin inhibitors, cycloheximide; max response, %; cell reporter, cycloheximide protein synthesis inhibition counterscreen; actives 12% (n = 300,000); AID 2314; in the data active = max response mostly above about 13%, no sharp cut-off; inactive = mostly below about 14%; note: read at 38.3 µM for the half of the compounds with a filed dose
LmPK inh: LmPK (Leishmania mexicana) enzyme inhibition; Q27686; actives 0.37% (n = 290,000); Potency, µM (titrated, usually from 57.5 µM), hits mostly inhibitors; purified LmPK, Kinase-Glo ATP luminescence, 1 h
Target sequence (Q27686 whole entry, looked up): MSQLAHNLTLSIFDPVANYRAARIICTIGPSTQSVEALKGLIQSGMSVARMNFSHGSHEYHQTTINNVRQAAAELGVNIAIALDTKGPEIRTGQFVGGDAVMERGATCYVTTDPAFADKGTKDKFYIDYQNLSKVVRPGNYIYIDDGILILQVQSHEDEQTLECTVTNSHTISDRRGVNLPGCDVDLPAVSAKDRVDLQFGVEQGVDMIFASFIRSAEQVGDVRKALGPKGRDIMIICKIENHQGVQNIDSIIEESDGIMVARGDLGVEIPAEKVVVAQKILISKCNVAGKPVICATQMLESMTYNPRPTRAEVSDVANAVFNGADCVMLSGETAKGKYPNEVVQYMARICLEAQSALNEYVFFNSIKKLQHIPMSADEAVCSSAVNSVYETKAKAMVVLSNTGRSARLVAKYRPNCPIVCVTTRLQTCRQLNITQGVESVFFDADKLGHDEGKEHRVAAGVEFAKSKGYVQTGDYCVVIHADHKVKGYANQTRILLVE
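qHTS format; LmPK 0.1 nM; substrates PEP 0.5 mM and ADP 0.1 mM. One-hour room-temperature incubation, then coupled luciferase luminescence; 0.5 nM enzyme wells mark activation.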
Shiga toxin inh: blocks Shiga toxin action in Vero cells | actives 9.2% (n = 290,000) | inhibition, % at 38.7 µM | Vero cells, Shiga toxin protein synthesis inhibition reporter; in the data active = inhibition mostly above about 28%, no sharp cut-off; inactive = mostly below about 43%
Sm TGR block: blocks Schistosoma mansoni thioredoxin glutathione reductase | Q962Y6 | purified TGR, DTNB reduction, TNB absorbance 405 nm | Potency, µM (highest dose often 114 µM), most hits filed as inhibitors | actives 3% (n = 360,000) | AID 485364; note: nearly all actives have a fitted effect of over 60% in size
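Kinetic colorimetric format: TGR-catalysed, NADPH-driven DTNB reduction monitored via TNB absorbance. Enzyme dispensed at 20 nM; compound exposure 15 min at room temperature before reaction start.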
Giardia FBPA inh: inhibitors of Giardia lamblia fructose-1,6-bisphosphate aldolase; A8B2U2; purified Giardia FBPA; Potency, µM (top dose mostly 59.6 µM), actives largely listed as inhibitors; actives 0.71% (n = 290,000); AID 2451; note: nearly all actives have a fitted effect of over 55% in size
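40 nM FBPA preincubated 10 min at RT with compound (up to 57.5 uM final), then substrate plus GAPDH/TPI/NAD/arsenate coupling and diaphorase/resazurin added. Fluorescence read after 20 min at RT, 525/598 nm.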
Tb PYK inh: blocks Trypanosoma brucei pyruvate kinase | Potency, µM (top dose mostly 76.8 µM), most hits filed as inhibitors | TbPYK enzyme, Kinase-Glo Plus ATP luminescence, 45 min | Q57TT1 | actives 0.12% (n = 410,000); note: nearly all actives have a fitted effect of over 50% in size
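ADP (130 uM final) triggers the TbPYK reaction after compound addition; incubation is 45 min at room temperature. Kinase-Glo Plus is then added and luminescence imaged. Normalized data are fitted to concentration-effect curves.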
Hits are given with their value; [ ] = remark or other dose. Unless noted, calls come from the whole dose curve; as a rule, active = well fitted curve in the direction sought with a large enough effect; inconclusive = small, poorly fitted or top-dose-only effect, or another doubt; inactive = no such curve, though single readings can be large; an effect the other way counts as inactive or inconclusive.

Results for COc1ccc(C(=O)NC(=S)Nc2ccc(CN3CCOCC3)cc2)cc1 ?
CHX counter: inactive; LmPK inh: inactive; Shiga toxin inh: 47; Sm TGR block: 22µM; Giardia FBPA inh: inactive; Tb PYK inh: inactive

Results for O=C(c1ccncc1)N1CCC[C@@]2(CCN(c3ccncc3)C2)C1 ?
Giardia FBPA inh: inactive; Tb PYK inh: inactive

How did C=CCSC1=NNC(c2ccc(C(C)(C)C)cc2)=NN1 do in these assays?
CHX counter: 32; LmPK inh: inactive; Shiga toxin inh: 79; Sm TGR block: inactive; Giardia FBPA inh: inactive; Tb PYK inh: inactive

How did COc1ccc(S(=O)(=O)Cc2ccc(C(=O)N3CCN(Cc4ccccc4)CC3)o2)cc1 do in these assays?
CHX counter: inactive; LmPK inh: inactive; Shiga toxin inh: inactive; Sm TGR block: inconclusive; Giardia FBPA inh: inactive; Tb PYK inh: inactive

How did NCCCC[C@H](NC(=O)CNC(=O)[C@@H]1CCCN1C(=O)[C@H](Cc1ccc(O)cc1)NC(=O)CN)C(=O)N[C@@H](Cc1ccccc1)C(=O)O do in these assays?
CHX counter: inactive; Shiga toxin inh: inactive; Giardia FBPA inh: inactive

How did CCCCCCCC/C=C\CCCCCCCC(=O)OC[C@@H](COP(O)(O)=S)OC do in these assays?
CHX counter: inactive; Shiga toxin inh: inactive; Giardia FBPA inh: inconclusive

Results for CC(Sc1nnc2ccccn12)C(=O)N1CCc2ccccc2C1 (configuration not stated) ?
CHX counter: 20; LmPK inh: inactive; Shiga toxin inh: inactive; Sm TGR block: inactive; Giardia FBPA inh: inactive; Tb PYK inh: inactive

How did O=C(N/N=C/C=C/c1ccccc1)NC1CCCCC1 do in these assays?
CHX counter: 16.3; LmPK inh: inactive; Shiga toxin inh: inactive; Sm TGR block: inactive; Giardia FBPA inh: inactive; Tb PYK inh: inactive

Results for CCCCOc1ccc(C(=O)NCC(=O)N2CCN(C/C=C/c3ccccc3)CC2)cc1 ?
Tb PYK inh: inactive

Results for CC(C)CC(=O)N/C(N)=N/c1nc2ccccc2o1 ?
CHX counter: 51; LmPK inh: inactive; Shiga toxin inh: 103; Sm TGR block: inactive; Giardia FBPA inh: inactive; Tb PYK inh: inactive

Results for COc1ccccc1-c1nn2c(-c3ccco3)nnc2s1 ?
CHX counter: 67.7; LmPK inh: inactive; Shiga toxin inh: 112.5; Sm TGR block: inconclusive; Giardia FBPA inh: inactive; Tb PYK inh: inactive

How did C=C1CCN([C@@H](CC(C)C)C(=O)NCCC(C)C)S(=O)(=O)c2ccccc21 do in these assays?
Tb PYK inh: inactive

How did COc1ccccc1N(C)S(=O)(=O)c1ccc(C)c(C(=O)NC(C)c2ccccn2)c1 (configuration not stated) do in these assays?
Sm TGR block: inactive; Tb PYK inh: inactive

Results for O=C(c1ccc2c(c1)OCO2)N1CCc2ccccc21 ?
CHX counter: inactive; LmPK inh: inactive; Shiga toxin inh: 59; Sm TGR block: inactive; Giardia FBPA inh: inactive; Tb PYK inh: inactive

Results for Cc1cccc(Oc2coc3cc(OC(=O)c4cncc(Br)c4)ccc3c2=O)c1 ?
CHX counter: inactive; LmPK inh: inactive; Shiga toxin inh: inactive; Sm TGR block: inactive; Giardia FBPA inh: inactive; Tb PYK inh: inactive

Results for COc1cccc(C(=O)Nc2cccc(OCC(=O)c3ccccc3)c2)c1 ?
CHX counter: 20.8; LmPK inh: inactive; Shiga toxin inh: inactive; Giardia FBPA inh: inactive; Tb PYK inh: inactive

What do the screens show for `CCCCN1C(=O)c2[nH]nc(-c3ccccc3O)c2C1c1cc(Br)c(O)c(OC)c1` (configuration not stated)?
Sm TGR block: 56µM; Tb PYK inh: inactive

Results for S=c1[nH]nc(-c2ccncc2)n1Cc1ccco1 ?
CHX counter: inactive; LmPK inh: inactive; Shiga toxin inh: inactive; Sm TGR block: inactive; Giardia FBPA inh: inconclusive; Tb PYK inh: inconclusive

How did CCCC(=O)Nc1ccc(NC(=O)c2ccco2)c(OC)c1 do in these assays?
CHX counter: 28; LmPK inh: inactive; Shiga toxin inh: active; Sm TGR block: inactive; Giardia FBPA inh: inactive; Tb PYK inh: inactive

What do the screens show for `COc1ccc(NC(=O)c2ccccc2Oc2ccccc2)cc1`?
CHX counter: inactive; LmPK inh: inactive; Shiga toxin inh: inactive; Sm TGR block: inactive; Giardia FBPA inh: inactive; Tb PYK inh: inactive

Results for O=C(NNC(=O)C1CC=CCC1)c1ccccc1O (configuration not stated) ?
CHX counter: 18; LmPK inh: inactive; Shiga toxin inh: inactive; Sm TGR block: inactive; Giardia FBPA inh: inconclusive; Tb PYK inh: inactive

What do the screens show for `Cc1ccc(-n2ccnc(NCCc3ccc(S(N)(=O)=O)cc3)c2=O)cc1C`?
Sm TGR block: inactive; Tb PYK inh: inactive

What do the screens show for `COc1ccccc1/C=C/C(=O)OCC(=O)N1c2ccccc2CC1C` (configuration not stated)?
Sm TGR block: inactive; Tb PYK inh: inactive

Results for CNCCCCOc1ccc(C(C)(C)C)cc1Cl ?
CHX counter: inactive; LmPK inh: inactive; Shiga toxin inh: inactive; Sm TGR block: inactive; Giardia FBPA inh: inconclusive; Tb PYK inh: inactive

How did CCCc1c(C(=O)Nc2ccc(OC)cc2)cnn1-c1ccccc1 do in these assays?
CHX counter: 21.6; LmPK inh: inactive; Shiga toxin inh: 53.6; Sm TGR block: inactive; Giardia FBPA inh: inactive; Tb PYK inh: inactive

What do the screens show for `CC1C/C(=N\NC(=O)c2ccc([N+](=O)[O-])cc2)CC(C)(C)C1` (configuration not stated)?
CHX counter: inactive; LmPK inh: inactive; Shiga toxin inh: inactive; Sm TGR block: inactive; Giardia FBPA inh: inactive; Tb PYK inh: inactive

What do the screens show for `Oc1ccc(-c2n[nH]c(=S)n2-c2ccc3c(c2)OCCO3)cc1`?
CHX counter: 37; LmPK inh: inconclusive; Shiga toxin inh: 59; Sm TGR block: inactive; Giardia FBPA inh: inactive; Tb PYK inh: 4.5µM

What do the screens show for `O=C(CSc1nc2ccccc2s1)NCCCN1CCOCC1`?
CHX counter: inactive; LmPK inh: inactive; Shiga toxin inh: inactive; Sm TGR block: inactive[11.4 µM]; Giardia FBPA inh: inactive; Tb PYK inh: inactive

How did COc1nc(-c2ccc(C)cc2)ccc1-c1noc(-c2ccco2)n1 do in these assays?
CHX counter: 28; LmPK inh: inactive; Shiga toxin inh: 70; Sm TGR block: inactive; Giardia FBPA inh: inactive; Tb PYK inh: inactive

What do the screens show for `O=C1c2ccccc2NC(c2ccco2)N1NS(=O)(=O)c1ccccc1` (configuration not stated)?
CHX counter: inactive; LmPK inh: inactive; Shiga toxin inh: inactive; Sm TGR block: inactive; Giardia FBPA inh: inactive; Tb PYK inh: inactive

Results for COCCn1c2nc(=O)n(-c3ccccc3)c(=O)c-2nc2ccccc21 ?
Tb PYK inh: inactive

Results for O=C(CN(C(=O)Cn1nnc(-c2ccc(F)cc2)n1)c1cccc(F)c1)NC1CCCC1 ?
CHX counter: inactive; LmPK inh: inactive; Shiga toxin inh: inactive; Sm TGR block: inactive; Giardia FBPA inh: inactive; Tb PYK inh: inactive
